Compound activity: PubChem, several laboratories
esBAF inh: Bmi1 luciferase reporter increase in mESCs, primary screen, esBAF inhibitor project, mouse ES cells, Bmi1 luciferase knock-in, single point; AID 602393, 2012; 24 h; 100% = twice the neutral-well signal; reporter increase, % at 12.5 µM; actives 2% (n = 350,000); in the data active = activation above about 40%; inconclusive = no clear call, values can overlap the other calls;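 also: 0% = median of the plate's neutral control wells and 100% = double that signal; a rise in the Bmi1 reporter signal indicates esBAF inhibition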
hgDAF12 agonist: H. glycines DAF-12 receptor agonists, primary screen, cell-based, luminescence, HEK293, GAL4 fusion, UAS-luciferase. activation, % at 6.8 µM. Nuclear hormone receptor DAF-12 (Heterodera glycines), GAL4 fusion. HEK293 GAL4-hgDAF12 UAS-luciferase reporter, agonist luminescence; normalized to butyrate control. actives 1.8% (n = 370,000). AID 687014, 2013;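 active = activation above a cutoff set at the mean of all screened compounds plus 3 SD, cut at about 10% in these data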;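 also: 0% = DMSO wells and 100% = sodium butyrate wells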
hcDAF12 agonist: H. contortus DAF-12 nuclear receptor activators, primary screen, cell-based, luminescence, HEK293, lit1-tk-luc reporter. HEK293 hcDAF-12 lit1-tk-luc reporter; 0% DMSO, 100% Δ7-dafachronic acid. activation, % at 6.8 µM. actives 1.4% (n = 370,000);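 active = activation above the mean of all tested compounds plus 3 SD, cut at about 5.5% in these data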;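 also: 100% = response to 3 µM Δ7-dafachronic acid high control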
DAX1 StAR inh: DAX1 (NR0B1) inhibitors on StAR promoter, primary screen, cell-based, luminescence, SF-1 (NR5A1), full-length DAX-1 | inhibition, % at 6.8 µM | HEK293T StAR-luciferase reporter, SF-1/DAX-1 repression relief | actives 1.1% (n = 370,000);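 active = inhibition above the mean over all tested compounds plus 3 SD, cut at about 3.6% in these data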;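 also: 0% = DAX-1 cells with DMSO and 100% = cells lacking DAX-1 with DMSO; higher inhibition means more luminescence from relief of DAX-1 repression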
ssDAF12 agonist: S. stercoralis DAF-12 nuclear receptor activators, primary screen, cell-based, luminescence, HEK293, GRIP1 co-expression, lit1-tk-luc; activation, % at 6.8 µM; Nuclear hormone receptor DAF-12 (Strongyloides stercoralis); AID 652126, 2013; HEK293 ssDAF-12/GRIP1 lit1-tk-luc reporter; % of 3 µM dafachronic acid response; actives 1% (n = 370,000);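 active = activation above the mean over all tested compounds plus 3 SD, cut at about 0.9% in these data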;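 also: 0% = DMSO-only wells and 100% = 3 µM delta7-dafachronic acid wells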
Wnt act: Wnt/beta-catenin pathway activators, primary screen, cell-based, plate reader, single point | Wnt/beta-catenin reporter cell assay, activator | activation, % at 9.35 µM | actives 1.2% (n = 300,000); in the data active = activation above about 30%, passing the limit was not always enough; inconclusive = no clear call, values can overlap the other calls;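 also: 0% = neutral control wells and 100% = positive control wells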
Starred values were filed as active, the others as inactive; ? = inconclusive; nt = not tested or not shown. Only some compounds are listed: those with a hit (about 4.2% of all), similar ones and a draw of the others.

SMILES	esBAF inh	hgDAF12 agonist	hcDAF12 agonist	DAX1 StAR inh	ssDAF12 agonist	Wnt act
COCCCC1CCN(C(=O)c2cc(COc3cc(C)ccc3C)on2)CC1	104.3*	7.4	4.1	1.5	0.6	29.4
CN(C)C(=O)c1cccc(-c2ccc3c(c2)[C@H]2[C@H](CCN2C(=O)c2ccc4c(c2)OCO4)[C@@H](CO)N3)c1	-5.1	nt	nt	nt	nt	nt
O=C1Cn2c(nc3ccccc32)-c2ccccc2N1	13.2	-1.4	0.2	-0.1	-1.3	nt
CC1CCCC=CC2CC(OC(=O)CN(C)C)CC2C(O)C=CC(=O)O1 (stereo unspecified)	nt	-7.8	-2.2	4.5*	-1.7	-10.0
CCOc1ccc2nc(N/C(N)=N/C(=S)Nc3ccc(C)c(C)c3)nc(C)c2c1	nt	1.8	-1.3	-0.3	-0.5	-0.8
CC(=O)Nc1ccc(NC(=O)CCN2C(=O)c3ccccc3C2=O)cc1	-7.2	1.6	-1.7	0.6	-1.0	-0.6
Cc1ccccc1/C=C/C1=NCCN1	7.4	-4.1	-0.1	-0.9	1.2*	3.7
Clc1ccc(-c2csc(N/N=C/c3cccnc3)n2)c(Cl)c1	nt	-2.7	-4.1	-1.7	-1.7	0.2
CC(C)NC(=O)N(C)C[C@H]1Oc2cc(-c3cccnc3)ccc2S(=O)(=O)N([C@H](C)CO)C[C@H]1C	-9.5	nt	nt	nt	nt	nt
O=C(C1CCCCC1)N1CC[C@@H]2[C@H]1c1cc(Br)ccc1N[C@@H]2CO	1.6	nt	nt	nt	nt	nt
Cc1ccc(S(=O)(=O)N[C@H]2C=C[C@@H](CC(=O)NCCN3CCCCC3)O[C@@H]2CO)cc1	0.6	nt	nt	nt	nt	nt
COC(=O)C[C@H]1CC[C@@H]2[C@H](COc3ccc(NC(=O)c4cc(C)on4)cc3C(=O)N2C)O1	-3.2	nt	nt	nt	nt	nt
CC(=N/O)/C(C)=N\NC(=O)c1ccccn1	11.0	13.2*	2.9	1.5	-0.4	4.5
C[C@H](CO)N1C[C@H](C)[C@@H](CN(C)Cc2ccc(C(F)(F)F)cc2)Oc2ccc(N(C)C)cc2CC1=O	3.5	nt	nt	nt	nt	nt
O=C(C[C@@H]1CC[C@@H](NC(=O)c2ccc(F)cc2)[C@H](CO)O1)NCc1ccncn1	-15.3	nt	nt	nt	nt	nt
CC(=O)Nc1ccc(C(=O)N/N=C/c2ccc(F)cc2)cc1	nt	-0.1	-0.7	0.4	-0.5	-1.3
CCCN1CCC(=O)N([C@H](CSc2ccccc2)CC(C)C)CC1	36.6	6.8	1.3	0.3	-0.8	15.5
O=C(NCCc1ccccc1)c1ccc(-c2ccccc2Cl)o1	17.0	1.5	-1.7	0.1	-1.3	1.1
CO[C@@H]1CN(C)C(=O)c2cc(C#N)ccc2OC[C@H]2O[C@H](CC[C@H]2OC)CCN(C)C(=O)[C@H]1C	2.3	nt	nt	nt	nt	nt
C[C@@H]1CN([C@H](C)CO)C(=O)c2cc(C3=CCCCC3)cnc2O[C@H]1CN(C)C(=O)C1CCOCC1	2.9	nt	nt	nt	nt	nt
CCOC(=O)C1CCCN(C(=O)c2ccco2)C1 (stereo unspecified)	-8.4	0.3	-1.6	0.2	-1.2	-4.7
Nc1ccc(Cl)c[n+]1Cc1cccc2cccnc12	-9.6	-2.0	5.8*	-0.6	-0.1	0.5
COc1cc2ccccc2cc1C(=O)NC1CCCCC1	45.5*	4.3	-0.1	3.2	-1.0	23.7
CCn1cnc2cc(NCc3ccc(N(C)C)cc3)ccc21	35.9	0.9	3.2	-0.8	-1.7	10.4
COc1ccc(Br)c(C(=O)Nc2nc3ccccc3[nH]2)c1	48.9*	3.1	1.3	1.0	-0.6	6.3
SMILES	esBAF inh	hgDAF12 agonist	hcDAF12 agonist	DAX1 StAR inh	ssDAF12 agonist	Wnt act
CC(=O)Cn1cnc2c(cnn2-c2ccc(F)cc2)c1=O	28.1	3.8	-1.2	2.2	1.0*	-3.1
CCC(=O)Nc1nc(N)n(-c2ccccc2)n1	1.8	0.6	-2.5	-1.2	-0.7	-1.3
Cc1ccc(SCC(=O)N2CCN(c3ccccn3)CC2)cc1	10.9	4.0	-0.9	0.4	-1.1	4.7
O=C(Nc1ccccc1F)N1[C@H](CO)[C@@H]2c3ccccc3NC[C@@H]21	62.6*	nt	nt	nt	nt	nt
Cc1noc(C)c1NC(=O)Nc1ccc2c(c1)C(=O)N([C@@H](C)CO)C[C@H](C)[C@@H](CN(C)CC1CCCCC1)O2	-4.4	nt	nt	nt	nt	nt
Cc1cc(C)c2nc(N3CCCC(C(=O)NC4CCCC4)C3)sc2c1 (stereo unspecified)	57.8*	-0.1	-1.6	-0.1	-1.1	0.6
CC(C)(C)CC(=O)Nc1cccc(-c2cn3cccnc3n2)c1	nt	10.5*	4.7	2.4	-0.8	-3.8
CCN1C(=Nc2ccc(Cl)cc2)SC/C1=C\C(=O)OC	60.6*	1.4	0.6	-0.6	-1.5	13.0
COc1ccc(C)cc1NC(=O)CCc1c(C)nn(-c2ccc(N3CCCCC3)nn2)c1C	61.2*	4.1	2.1	-0.6	-0.5	10.8
Cc1ccc(N)c([N+](=O)[O-])c1	-0.7	0.6	1.1	1.5	-0.7	-0.9
CCOc1cc(-c2ccccc2)nc(N)n1	46.6*	3.5	2.5	0.2	-0.9	nt
N#C[C@H]1[C@H](c2ccccc2)[C@@H](CO)N1C(=O)c1ccc2c(c1)OCO2	-0.2	nt	nt	nt	nt	nt
COc1ccc(OCc2cc(C(=O)N(C)CCC3CCOCC3)no2)c(Cl)c1	58.0*	2.6	3.8	-2.0	-1.0	21.9
C[C@H](CO)N1C[C@H](C)[C@@H](CN(C)C(=O)Nc2cccc3ccccc23)Oc2c(NC(=O)c3nc4ccccc4s3)cccc2C1=O	3.4	nt	nt	nt	nt	nt
CCC(=O)n1nc(-c2ccc(Cl)cc2)nc1SC	70.6*	9.6	3.0	2.2	-0.8	39.5*
O=C(Nc1cccc2c1[nH]c(=O)c1ccccc12)C(F)(F)F	1.6	6.4	-0.9	4.0*	-0.7	-2.9
COc1cccc(C(=O)Nc2ccc3c(c2)C(=O)N(C)[C@H]2CC[C@H](CC(=O)NCc4ccccc4F)O[C@H]2CO3)c1	-1.7	nt	nt	nt	nt	nt
CC(=O)c1cccc(NC(=O)Nc2ccccc2)c1	22.3	8.1	-0.6	-0.1	-1.3	6.5
Cc1cc(C(=O)CN2C(=O)C3CC=CCC3C2=O)c(C)n1-c1ccccc1 (stereo unspecified)	-10.7	10.7*	4.8	2.1	-0.7	48.1*
Cc1ccc(S(=O)(=O)Nc2ccc3c(c2)CC(=O)N([C@H](C)CO)C[C@@H](C)[C@H](CN(C)C(=O)NC(C)C)O3)cc1	0.5	nt	nt	nt	nt	nt
CCOC(=O)c1snc(C(=O)NC2CCCCC2)c1N	59.7*	5.8	1.2	1.2	-1.5	19.9
O=C(N/N=C/c1ccccn1)c1ccccc1	nt	7.8	4.1	2.3	-0.5	5.8
COc1ccc(C(=O)CC(=O)c2ccccc2)cc1	70.1*	11.0*	4.2	1.1	-0.4	82.6*
